Compound activity (PubChem)
A selection: hits, their analogues and other compounds. The true share with any hit is near 8.3%.
RORg inh: inhibitors of mouse ROR gamma transcriptional activity | P51450 | Drosophila S2 Gal4-RORgamma UAS-luciferase reporter, 20 h | Potency, µM (titrated, usually from 53.6 µM), for inactives: at the top dose activity change, negative = inhibition, usual class: inhibitors | 5.4% of 310,000 active; note: potency is the fitted concentration of half-maximal effect; % is set by controls: 0 for no effect and ±100 for the full control effect; nearly all actives have a fitted effect of over 60% in size
Target sequence (P51450 whole entry, looked up, the tested form may be a part): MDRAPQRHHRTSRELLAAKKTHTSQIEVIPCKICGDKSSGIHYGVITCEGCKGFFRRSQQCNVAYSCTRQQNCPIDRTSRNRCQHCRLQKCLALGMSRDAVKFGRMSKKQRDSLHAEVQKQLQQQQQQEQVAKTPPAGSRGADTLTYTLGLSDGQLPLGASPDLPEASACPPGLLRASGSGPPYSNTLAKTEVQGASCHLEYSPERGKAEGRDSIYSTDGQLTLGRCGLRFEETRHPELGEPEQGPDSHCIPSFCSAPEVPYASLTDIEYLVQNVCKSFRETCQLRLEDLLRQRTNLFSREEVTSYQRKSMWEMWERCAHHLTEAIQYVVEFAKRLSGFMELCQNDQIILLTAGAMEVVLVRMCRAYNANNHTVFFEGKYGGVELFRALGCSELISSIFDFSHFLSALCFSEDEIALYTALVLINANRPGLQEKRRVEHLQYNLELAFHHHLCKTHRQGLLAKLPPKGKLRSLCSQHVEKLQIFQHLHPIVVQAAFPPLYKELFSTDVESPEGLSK
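Luminescence from a UAS-regulated Photinus luciferase reporter in stably transfected Drosophila Schneider cells is measured; decreased signal marks ROR gamma inhibition. Fusion expression is induced by 700 uM copper sulfate for 20 hr.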
BCR signal inh: chronic active BCR signaling inhibition. ABC-DLBCL IkBa-CBG/CBR reporter, luminescence ratio, 4 h. 0.05% of 340,000 active. AID 493014. Potency, µM (top dose mostly 46.1 µM), for the others: at the highest dose activity change, negative = inhibition, usual class: inhibitors; active = well fitted inhibition curve with a large enough effect in the signal ratio, with a control signal flat, not every such curve was filed as active; inconclusive = small, poorly fitted or top-dose-only effect, or effect the other way, or a change in a side signal; the % refers to the signal ratio;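 note: potency is the fitted concentration of half-maximal effect; plate controls were basal doxycycline-induced cells for no effect and cells given 10 µM MG132 for full effect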
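Concentration-response series (up to 46 uM) were applied to TMD8 dual-reporter cells for 4 h at 37C with doxycycline. Green/red ratio, after filter-overlap correction, defined %Activity; red signal alone was normalised to basal cells and zero luminescence.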
Gal4-VP16 FLuc: inhibits Gal4-VP16 luciferase reporter, ROR gamma counter-screen. Drosophila S2 Gal4-VP16 UAS-luciferase, luminescence, 20 h. Potency, µM (top dose mostly 53.6 µM), without a hit: at the top dose activity, negative = inhibition, usual class: inhibitors. 3.5% of 310,000 active. AID 2546;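 note: Gal4-VP16 expression switched on by copper sulfate through the metallothionein promoter; potency is the fitted concentration of half-maximal effect; % is set by controls: 0 for no effect and ±100 for the full control effect; nearly all actives have a fitted effect of over 50% in size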
MCF10A rereplic: DNA re-replication induction in MCF 10a cells. MCF 10A DNA re-replication, Hoechst nuclear intensity, 48 h. Potency, µM (highest dose often 46.1 µM), for the others: at the highest dose activity, positive = re-replication, usual class: activators. 2.9% of 350,000 active; note: potency is the fitted concentration of half-maximal effect; % of control where 0% means no effect; nearly all actives have a fitted effect of over 50% in size
Giardia kill: Giardia lamblia killing; activity change, % at 7.66 µM, hits read low; Giardia lamblia trophozoite viability; 0.15% of 340,000 active; in the data active = activity change below about -80%; inconclusive = between about -30% and that limit;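 note: parasites exposed to compound for two days anaerobically before the ATP read; % is set by controls: 0 for no effect and ±100 for the full control effect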
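Anaerobic 48 hrs incubation at 37 deg C of 100 trophozoites/well with test compounds; ATPLite 1-Step luminescence, 15-30 min RT, reports cellular ATP as viability.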
SW480 rerep: induces DNA re-replication in SW480 colon adenocarcinoma cells | 1.8% of 340,000 active | Potency, µM (doses to about 46.1 µM), inactives show at the highest dose re-replication activation, actives largely listed as activators | SW480 DNA re-replication, Hoechst DNA content imaging, 48 h | AID 624297; note: potency is the fitted concentration of half-maximal effect; % of control where 0% means no effect; nearly all actives have a fitted effect of over 55% in size
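Treated cells incubate 48 hr (37 C, 5% CO2), are stained 40 min with Hoechst, and nuclear fluorescence is enumerated; a rise in nuclei with high DNA signal marks re-replication.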
* marks the source's active call; other numbers are inactive results; ? = inconclusive; nt = no result given; [ ] = another dose, or the depositor's remark. Unless noted, calls come from the whole dose curve; as a rule, active = well fitted curve in the direction sought with a large enough effect; inconclusive = small, poorly fitted or top-dose-only effect, or another doubt; inactive = no such curve, though single readings can be large; an effect the other way counts as inactive or inconclusive.

SMILES	RORg inh	BCR signal inh	Gal4-VP16 FLuc	MCF10A rereplic	Giardia kill	SW480 rerep
O=C(NN1C(=O)/C(=C/c2ccc(O)cc2)SC1=S)c1cccc(O)c1	31%	2%	12%	-6%	14	-11%
COc1ccc(OC(=O)/C=C/c2ccc([N+](=O)[O-])cc2)cc1	?	0%	8.9µM*	2%	-15	-4%
O=C(NC(=S)Nc1cccnc1)c1cccs1	10µM*	-1%	-7%	1%	19	2%
COc1ccc(CNC(=O)Nc2ccc(OC)cc2)cc1	-5%	-18%	2%	18µM*	-14	?
Cc1ccc(N2C(=O)N(C(C)C)C(C)(C)CC2(C)O)cc1 (configuration not stated)	-22%	-2%	1%	-8%	2	-5%[9.22 µM]
O=C1CCN(Cc2ccccc2)S(=O)(=O)c2c(F)cc(F)cc21	nt	-2%	nt	?	2	-1%
Cc1cccc(NC(=O)CSc2nnc(NC(=O)c3ccco3)s2)c1	17%	4%	27%	?	-4	-62%
O=c1c2c([nH]c3ccccc13)CCCCC2	?	?	18µM*	4%	6	29%
Cc1cc(C)c2c(=O)cc(C(F)(F)F)oc2n1	12%	-2%	0%	-1%	-6	-1%
Fc1ccc(-n2c(Cc3cccs3)n[nH]c2=S)cc1Cl	14µM*	1%	-6%	?	2	0%
Nc1nnc(SCC(=O)NNC(=O)c2ccc([N+](=O)[O-])cc2)s1	nt	1%	nt	-2%	12	1%
CCOc1ccc(N(CC(=O)NN=C2CCN(C)CC2)S(=O)(=O)c2ccc(Br)cc2)cc1	0%	5%	4%	5%	19	7%
CCOC(=O)N1CCN(C(=O)c2ccc3c(=O)n(-c4ccc(OC)cc4)c(=S)[nH]c3c2)CC1	7%	-3%	-10%	19%	-6	-1%
COc1cc([N+](=O)[O-])cc(/C=N/N(CCC#N)C(C)=O)c1O	-26%	9%	1%	?	-6	5.8µM*
CN(C)NC(=S)Nc1ccc2nc(-c3ccccn3)c(-c3ccccn3)nc2c1	13µM*	-1%	16µM*	35%	-7	?
O=C(N/N=C/c1ccccn1)c1ccc(Br)o1	13µM*	-7%	?	19%	18	-5%
Cc1ccc2nc(SCC(=O)NCC3CCCO3)c(C#N)cc2c1 (configuration not stated)	-5%	-1%	9%	1%	-3	-4%
CC(Sc1ncnc2sc(-c3ccccc3)cc12)C(N)=O (configuration not stated)	13µM*	-2%	-25%	1%	-29	?
Cc1ccc2nc(-c3ccc(O)c(O)c3)cn2c1	4%[1.91 µM]	?	?	-5%	?	27%
COc1ccc(NS(=O)(=O)c2ccc(NC(=O)C3CCCO3)cc2)cc1 (configuration not stated)	37%	1%	-8%	-7%	-14	-3%[9.22 µM]
O=C(CCl)N1CCN(S(=O)(=O)c2ccc3ccccc3c2)CC1	?	?	?	15µM*	-16	?
O=C(Nc1cccc(S(=O)(=O)N2CCCCC2)c1)c1ccccc1NS(=O)(=O)c1ccc(F)cc1	?	?	?	?	0	?
O=C(NC(=S)NC1CCCc2ccccc21)c1ccco1 (configuration not stated)	7.1µM*	?	?	?	3	1%
Cc1ccc(C)c(NNC(N)=S)c1	?	9%	18µM*	-2%	3	5%
COc1ccc(-n2c(SCc3ccc([N+](=O)[O-])cc3)nnc2-c2ccc(C)cc2)cc1	-3%	-5%	4.5µM*	-5%	0	-4%
SMILES	RORg inh	BCR signal inh	Gal4-VP16 FLuc	MCF10A rereplic	Giardia kill	SW480 rerep
CC(C)c1ccccc1N=C1SCCCN1C(=O)c1cccc(N2C(=O)CCC2=O)c1	nt	-8%	nt	7%	6	0%
COc1ccccc1Nc1c2c(nc3ccccc13)CCC2	2%	-7%	0%	12µM*	-5	15µM*
Cc1ccnc(NC(=S)NC(=O)/C=C/c2ccco2)c1	7.1µM*	?	1.8µM*	?	-6	?
O=C(NC1CC(=O)c2sccc21)c1ccc(Cl)cc1Cl (configuration not stated)	-2%	-2%	18%	8%	3	6%
Cc1ccc(S(=O)(=O)N2CCCCC2)cc1C(=O)OC1CCCCC1=O (configuration not stated)	nt	-3%	nt	5%	-25	0%
Clc1ccc(N2N=C(c3cccs3)CC2c2ccco2)cc1 (configuration not stated)	31%	?	4%	4.6µM*	5	?
FC(F)(F)c1nnc(-c2ccccc2)nc1Sc1ccccc1	?	?	?	5.2µM*	-4	?
O=C(Cn1cnc([N+](=O)[O-])n1)N/N=C/c1ccc(O)cc1O	-27%	?	-8%	-1%	-1	12µM*
COc1cc(/C=N/NC(=O)c2cc(-c3ccccc3OC(C)C)nc3ccccc23)ccc1O	?	?	-14%	10µM*	-8	?
Cc1ccc(-n2cnc(N)c2C(=O)c2cccc([N+](=O)[O-])c2)cc1	-37%	?	-13%	15µM*	-8	?
O=C(NC(=S)Nc1ccc(F)c(Cl)c1)C1CC1	5.6µM*	?	7.1µM*	2%	-10	11%
OCC1OC(n2cnc3c(/C=C(\O)c4ccccc4)ncnc32)C(O)C1O (configuration not stated)	nt	nt	nt	5.8µM*	14	?
O=C(Nc1nnc(C2=COCCO2)o1)C1CCCCC1	20%	9%	1%	14%	26	-1%
O=C(Nc1ccc(F)c(Cl)c1)C1CCCCC1	nt	15%	nt	-5%	-5	-1%
COc1cccc(NC(=O)c2nc(S(C)(=O)=O)ncc2Cl)c1	4µM*	?	5µM*	5.8µM*	-10	2.3µM*
CC(C)CCN1CCC(n2nccc2NC(=O)c2ccc3c(c2)OCO3)CC1	-5%	-2%	-4%	4%	15	1%
CCCCNCc1nc2ccccc2c(=O)[nH]1	10µM*	-2%	?	19%	6	27%
Cc1cccc(N2CC(C(=O)O)CC2=O)c1C (configuration not stated)	-24%	7%	?	4%	-18	-7%
CC(/C=C/C=C(\C)C(=O)O[C@@H]1O[C@H](CO[C@@H]2O[C@H](CO)[C@@H](O)[C@H](O)[C@H]2O)[C@@H](O)[C@H](O)[C@H]1O)=C\C=C\C=C(C)\C=C\C=C(/C)C(=O)O[C@@H]1O[C@H](CO[C@@H]2O[C@H](CO)[C@@H](O)[C@H](O)[C@H]2O)[C@@H](O)[C@H](O)[C@H]1O	-8%[10 µM]	nt	-7%	0%	nt	-3%
